Measured values taken from ChEMBL document CHEMBL2218924, “A broad activity screen in support of a chemogenomic map for kinase signalling research and drug discovery” (Biochem J, 2013).

Columns and labels:
[1] = molecular target: T1, Serine/threonine-protein kinase 3 (Homo sapiens) (UniProt Q13188); details: at 1 µM
T1 sequence (whole entry): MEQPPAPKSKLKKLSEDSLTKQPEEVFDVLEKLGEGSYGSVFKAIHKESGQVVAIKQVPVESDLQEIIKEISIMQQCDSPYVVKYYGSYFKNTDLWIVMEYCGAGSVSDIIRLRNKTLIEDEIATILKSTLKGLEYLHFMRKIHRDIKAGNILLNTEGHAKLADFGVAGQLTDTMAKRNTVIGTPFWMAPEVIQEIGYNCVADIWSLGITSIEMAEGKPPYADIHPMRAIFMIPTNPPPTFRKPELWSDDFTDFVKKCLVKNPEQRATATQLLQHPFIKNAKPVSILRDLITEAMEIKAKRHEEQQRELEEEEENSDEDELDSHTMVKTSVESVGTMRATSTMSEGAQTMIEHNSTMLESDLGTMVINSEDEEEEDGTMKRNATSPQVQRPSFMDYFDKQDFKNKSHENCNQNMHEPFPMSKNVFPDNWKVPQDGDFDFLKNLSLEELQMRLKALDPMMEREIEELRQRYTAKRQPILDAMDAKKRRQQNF

[2] = molecular target: T1, Serine/threonine-protein kinase 3 (Homo sapiens); details: at 10 µM
[3] = molecular target: Serine/threonine-protein kinase 24 (Homo sapiens) (UniProt Q9Y6E0); details: at 1 µM
[4] = molecular target: Serine/threonine-protein kinase 24 (Homo sapiens) (UniProt Q9Y6E0); details: at 10 µM
[5] = molecular target: T2, Tyrosine-protein kinase Mer (Homo sapiens) (UniProt Q12866); details: at 1 µM
T2 sequence (whole entry): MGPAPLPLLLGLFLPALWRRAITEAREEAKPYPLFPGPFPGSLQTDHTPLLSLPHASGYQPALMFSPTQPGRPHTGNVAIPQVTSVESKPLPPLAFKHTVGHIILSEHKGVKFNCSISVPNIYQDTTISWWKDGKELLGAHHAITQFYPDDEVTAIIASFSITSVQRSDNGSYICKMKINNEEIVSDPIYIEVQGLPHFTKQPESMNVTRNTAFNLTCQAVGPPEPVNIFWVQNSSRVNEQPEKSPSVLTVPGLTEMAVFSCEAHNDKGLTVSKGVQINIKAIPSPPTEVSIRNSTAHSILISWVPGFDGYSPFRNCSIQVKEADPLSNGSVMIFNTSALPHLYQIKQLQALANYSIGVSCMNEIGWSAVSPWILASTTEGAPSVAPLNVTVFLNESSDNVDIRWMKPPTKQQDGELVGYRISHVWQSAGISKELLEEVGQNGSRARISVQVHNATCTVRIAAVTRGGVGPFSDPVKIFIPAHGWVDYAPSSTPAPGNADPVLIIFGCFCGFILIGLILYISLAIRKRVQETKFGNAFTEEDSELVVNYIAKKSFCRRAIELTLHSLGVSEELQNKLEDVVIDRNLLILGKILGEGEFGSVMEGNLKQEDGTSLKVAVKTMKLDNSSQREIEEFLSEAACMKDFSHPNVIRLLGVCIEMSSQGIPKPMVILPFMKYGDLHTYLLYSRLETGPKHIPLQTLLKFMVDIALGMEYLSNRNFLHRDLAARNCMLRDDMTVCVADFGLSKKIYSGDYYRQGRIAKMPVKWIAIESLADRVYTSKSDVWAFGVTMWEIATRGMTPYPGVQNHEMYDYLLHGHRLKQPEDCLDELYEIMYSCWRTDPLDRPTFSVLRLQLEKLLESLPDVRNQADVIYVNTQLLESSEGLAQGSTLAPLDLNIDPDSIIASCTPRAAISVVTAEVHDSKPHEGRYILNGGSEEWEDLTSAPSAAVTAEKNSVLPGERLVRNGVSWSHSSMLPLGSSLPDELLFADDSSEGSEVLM

[6] = molecular target: T2, Tyrosine-protein kinase Mer (Homo sapiens); details: at 10 µM
[7] = molecular target: Hepatocyte growth factor receptor (Homo sapiens) (UniProt P08581); details: at 1 µM
[8] = molecular target: Hepatocyte growth factor receptor (Homo sapiens) (UniProt P08581); details: at 10 µM
[9] = molecular target: MAP kinase-interacting serine/threonine-protein kinase 2 (Homo sapiens) (UniProt Q9HBH9); details: at 1 µM
[10] = molecular target: MAP kinase-interacting serine/threonine-protein kinase 2 (Homo sapiens) (UniProt Q9HBH9); details: at 10 µM

Serine/threonine-protein kinase 24 (Homo sapiens), sequence (Q9Y6E0 whole entry, looked up): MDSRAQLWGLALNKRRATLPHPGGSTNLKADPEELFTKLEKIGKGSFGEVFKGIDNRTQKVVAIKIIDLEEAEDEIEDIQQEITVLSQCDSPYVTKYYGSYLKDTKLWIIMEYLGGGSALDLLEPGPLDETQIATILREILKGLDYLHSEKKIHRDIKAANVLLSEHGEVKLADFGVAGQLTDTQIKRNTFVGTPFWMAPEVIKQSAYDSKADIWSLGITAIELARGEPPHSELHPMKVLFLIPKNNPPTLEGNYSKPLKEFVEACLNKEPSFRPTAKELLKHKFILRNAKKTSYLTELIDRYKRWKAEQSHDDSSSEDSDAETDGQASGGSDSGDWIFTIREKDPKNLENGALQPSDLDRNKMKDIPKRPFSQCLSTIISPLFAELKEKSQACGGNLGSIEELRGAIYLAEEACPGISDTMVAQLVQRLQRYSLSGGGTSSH
MAP kinase-interacting serine/threonine-protein kinase 2 (Homo sapiens), sequence (Q9HBH9 whole entry, looked up): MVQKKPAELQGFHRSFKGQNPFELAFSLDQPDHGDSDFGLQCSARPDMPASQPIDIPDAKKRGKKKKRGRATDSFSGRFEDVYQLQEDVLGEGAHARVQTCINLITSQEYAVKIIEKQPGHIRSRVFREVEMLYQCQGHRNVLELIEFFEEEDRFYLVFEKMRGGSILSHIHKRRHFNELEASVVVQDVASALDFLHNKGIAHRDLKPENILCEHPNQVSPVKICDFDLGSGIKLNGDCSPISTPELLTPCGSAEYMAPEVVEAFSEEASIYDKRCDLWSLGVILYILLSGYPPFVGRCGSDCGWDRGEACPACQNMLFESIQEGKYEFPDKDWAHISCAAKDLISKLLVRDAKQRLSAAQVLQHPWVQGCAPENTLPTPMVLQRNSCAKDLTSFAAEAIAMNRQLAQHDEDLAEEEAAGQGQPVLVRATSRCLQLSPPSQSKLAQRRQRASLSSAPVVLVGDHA
Hepatocyte growth factor receptor (Homo sapiens), sequence (P08581 whole entry): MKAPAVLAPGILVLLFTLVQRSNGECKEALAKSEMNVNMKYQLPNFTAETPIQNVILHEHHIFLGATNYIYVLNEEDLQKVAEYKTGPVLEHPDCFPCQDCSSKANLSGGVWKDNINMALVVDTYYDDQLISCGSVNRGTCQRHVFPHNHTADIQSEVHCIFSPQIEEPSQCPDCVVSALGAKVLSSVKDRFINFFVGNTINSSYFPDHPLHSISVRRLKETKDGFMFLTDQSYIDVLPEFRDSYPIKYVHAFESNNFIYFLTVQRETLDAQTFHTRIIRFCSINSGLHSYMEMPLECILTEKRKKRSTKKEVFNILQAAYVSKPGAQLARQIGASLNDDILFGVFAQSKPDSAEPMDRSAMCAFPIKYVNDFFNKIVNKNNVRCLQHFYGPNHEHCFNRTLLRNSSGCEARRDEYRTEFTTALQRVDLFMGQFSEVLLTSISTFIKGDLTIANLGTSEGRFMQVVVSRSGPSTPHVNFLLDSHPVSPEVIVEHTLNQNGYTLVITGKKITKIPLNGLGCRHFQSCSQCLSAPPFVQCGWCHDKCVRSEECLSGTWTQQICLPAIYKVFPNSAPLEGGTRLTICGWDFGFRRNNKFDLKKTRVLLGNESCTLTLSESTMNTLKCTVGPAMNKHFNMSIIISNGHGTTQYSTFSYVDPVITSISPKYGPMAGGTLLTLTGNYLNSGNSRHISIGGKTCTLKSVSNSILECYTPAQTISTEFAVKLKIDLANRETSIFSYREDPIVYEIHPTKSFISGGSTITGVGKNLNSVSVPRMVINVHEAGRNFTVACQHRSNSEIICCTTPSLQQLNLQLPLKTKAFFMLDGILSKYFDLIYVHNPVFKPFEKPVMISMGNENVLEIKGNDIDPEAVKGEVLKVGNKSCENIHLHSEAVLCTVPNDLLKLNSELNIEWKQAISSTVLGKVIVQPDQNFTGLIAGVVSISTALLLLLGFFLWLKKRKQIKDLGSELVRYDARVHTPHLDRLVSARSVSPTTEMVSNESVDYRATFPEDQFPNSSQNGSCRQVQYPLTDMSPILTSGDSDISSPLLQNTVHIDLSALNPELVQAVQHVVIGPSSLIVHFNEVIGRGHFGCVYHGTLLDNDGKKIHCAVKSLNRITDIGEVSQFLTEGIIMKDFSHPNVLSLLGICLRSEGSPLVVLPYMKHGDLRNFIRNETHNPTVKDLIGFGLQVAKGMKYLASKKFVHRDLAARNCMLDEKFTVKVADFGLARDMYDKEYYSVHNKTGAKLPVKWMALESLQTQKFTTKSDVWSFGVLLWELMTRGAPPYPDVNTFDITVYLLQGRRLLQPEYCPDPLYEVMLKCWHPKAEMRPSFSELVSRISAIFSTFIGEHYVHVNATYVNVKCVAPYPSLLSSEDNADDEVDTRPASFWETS

SMILES | residual activity [1] [%] | residual activity [2] [%] | residual activity [3] [%] | residual activity [4] [%] | residual activity [5] [%] | residual activity [6] [%] | residual activity [7] [%] | residual activity [8] [%] | residual activity [9] [%] | residual activity [10] [%]
COc1ccc(OC)c2c(=S)c3ccccc3[nH]c12 | 96 | 93 | 80 | 85 | 99 | 85 | 118 | 119 | 97 | 77
Oc1c2ccccc2c2c3c(cccc13)N=N2 | 16 | 10 | 57 | 21 | 22 | 9 | 87 | 75 | 43 | 10
CC(C)n1cnc2/c(=N/c3cccc(Cl)c3)nc(NCCO)[nH]c21 | 71 | 36 | 62 | 29 | 54 | 10 | 87 | 47 | 95 | 77
Oc1ccc(-c2nc(-c3ccc(F)cc3)c(-c3ccncc3)[nH]2)cc1 | 108 | 90 | 93 | 77 | 110 | 96 | 117 | 37 | 117 | 94
O=C1c2ccccc2-[n+]2ccc3c([nH]c4ccccc43)c21 | 101 | 100 | 71 | 70 | 95 | 97 | 112 | 86 | 55 | 42
O=C1NC(=O)/C(=C\c2ccc3nccnc3c2)S1 | 96 | 100 | 57 | 55 | 111 | 60 | 98 | 94 | 76 | 28
COc1cccc(-c2cc(=O)c3ccccc3o2)c1N | 97 | 98 | 91 | 89 | 96 | 101 | 117 | 116 | 107 | 113
Ic1cccc(CSc2nnc(-c3ccncc3)o2)c1 | 39 | 15 | 50 | 43 | 69 | 48 | 126 | 100 | 91 | 89
O=C(Nc1cccc(Nc2nccc(Nc3cccc(C(F)(F)F)c3)n2)c1)C1CC1 | 89 | 60 | 72 | 65 | 72 | 70 | 79 | 55 | 70 | 77
N#C/C(=C(\N)Sc1ccc(N)cc1)c1ccccc1C(F)(F)F | 76 | 80 | 70 | 62 | 94 | 94 | 98 | 90 | 102 | 106
COc1ccc(CNc2nc(N(CCO)CCO)nc3c2ncn3C(C)C)cc1 | 107 | 104 | 65 | 60 | 90 | 60 | 122 | 85 | 99 | 100
O=C(Nc1cccc(Nc2cc(Nc3cccc(C(F)(F)F)c3)ncn2)c1)C1CC1 | 106 | 65 | 69 | 42 | 78 | 74 | 103 | 75 | 39 | 9
CO[C@H]1[C@@H](OC)C[C@H](C)[C@@H](OC)C2=CC(=O)C=C(NC(=O)/C(C)=C/C=C/[C@H](OC)[C@@H](OC(N)=O)/C(C)=C/[C@@H]1C)C2=O | 110 | 102 | 68 | 72 | 105 | 93 | 114 | 82 | 104 | 107
Nc1nc(Nc2ccc(S(N)(=O)=O)cc2)nn1C(=S)Nc1c(F)cccc1F | 0 | 1 | 0 | 1 | -1 | -1 | 3 | 0 | 6 | 14
Cc1nc(-c2ccccc2)c(-c2ccncc2)o1 | 102 | 96 | 101 | 100 | 99 | 88 | 128 | 94 | 106 | 77
O=c1cc(-c2cccc3c2Sc2ccccc2S3)oc(N2CCOCC2)c1 | 92 | 93 | 98 | 81 | 99 | 89 | 106 | 120 | 100 | 94
